95 compounds from PubChem BioAssay AID1022 (Emory University Molecular Libraries Screening Center, 2008) can be followed below.

Where “and” joins values, the source holds several entries; their conditions need not be identical. Equal entries are not always repeated. Hit rate of the full screen: of about 220,000 compounds, about 3,300 (1.5%) were called active.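 How the source made its calls: active means compounds that cut the protein-peptide binding signal by more than 50% relative to plate controls in a single-dose test; inactive means the rest.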 Many of the other results were omitted from the sample, so actives are more common in it than they were.

The assay deals with Induced myeloid leukemia cell differentiation protein Mcl-1 (Homo sapiens) (UniProt Q07820). The experiment in a line: Mcl-1/Noxa binding inhibitors, primary screen, biochemical, TR-FRET, 1536-well (AID 1022).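 Further: His-tagged Mcl-1 with rhodamine Noxa BH3 peptide and terbium anti-His antibody; 0% = Mcl-1 plus Noxa peptide wells and 100% = peptide-only wells.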 The settings on record: TR-FRET Mcl-1/Noxa peptide binding, 2 h; at 21.7 µM; hits give high values. For orientation: Time-resolved FRET reads energy transfer from a long-lived donor to a nearby acceptor.
Sequence of Induced myeloid leukemia cell differentiation protein Mcl-1 (Homo sapiens) (Q07820 whole entry, looked up): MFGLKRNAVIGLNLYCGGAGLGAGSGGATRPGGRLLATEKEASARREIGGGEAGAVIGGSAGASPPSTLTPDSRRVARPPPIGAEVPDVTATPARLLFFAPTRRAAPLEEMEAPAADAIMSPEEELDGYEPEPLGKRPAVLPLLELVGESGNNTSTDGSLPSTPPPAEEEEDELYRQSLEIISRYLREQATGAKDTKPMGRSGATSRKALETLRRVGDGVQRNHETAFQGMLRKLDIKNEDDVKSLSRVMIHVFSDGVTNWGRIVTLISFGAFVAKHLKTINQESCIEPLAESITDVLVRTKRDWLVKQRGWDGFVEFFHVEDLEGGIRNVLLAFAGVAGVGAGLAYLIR
The term inhibition denotes the relative decrease from the control value, in per cent. `O=C(/C=C/c1ccc(Cl)c([N+](=O)[O-])c1)c1ccc(O)cc1`: the inhibition is -1.19% (inactive). As to `CC(C)(C)c1cc(C(=O)NN)n(Cc2ccc(Cl)cc2Cl)n1`, the inhibition is -5.62% (inactive). In the case of `Cc1ccc(S(=O)(=O)NNC(=S)NC(C)(C)C)cc1` it was -14.3% (inactive). For `N#Cc1ccccc1CN1C(=O)S/C(=C/c2cccn2-c2cccc(C(=O)O)c2)C1=O`, the inhibition was 66.4% (active).

Take `Cc1ccc(C(=O)Nc2cccc3ncccc23)cc1[N+](=O)[O-]`: the inhibition is 10.6% (inactive).

`COc1ccc(/C=N/Nc2nc3ccccc3o2)cc1OC`: the inhibition is -2.8% (inactive). Then `CCN(CCNC(=O)C1=C(C)C(=O)OC12CCC(C)CC2)c1ccccc1` (stereo not given), with -5.12% (inactive). In the case of `Cc1occc1C(=O)NNC(=S)NCC(C)C` it was -22.4% (inactive). Then `O=C1NC[C@@H](Cc2ccc(O)cc2)N(CCc2cccc(F)c2)C1=O`, with 6.16% (inactive).

Turning to `Cc1onc(-c2ccccc2)c1C(=O)N=C(N)c1ccc(Cl)cc1`, the inhibition is 13.2% (inactive). Then `Cc1cc(C)c(C#N)c(N2CCC(C(N)=O)CC2)n1`, with 6.16% (inactive); and `CSc1sc(C(=O)NNC(=O)c2ccc(Cl)cc2)c2c1C=CCC2`, with 0.01% (inactive); and `CCN(/N=C/c1ccc(N(C)C)cc1)c1nc2ccccc2[nH]1`, with 81% (active). In the case of `O=C(OC1CCCCC1=O)c1cccc(S(=O)(=O)NCc2ccccc2)c1` (stereo not given) it was -5.3% (inactive); in that of `Oc1ccc(N=Nc2nccs2)c(O)c1`, -33.2% (inactive); in that of `Cc1nc(-c2ccc(Cl)cc2)sc1C(=O)NN`, -14.8% (inactive). In the case of `CN1CCN(c2ncc3c(n2)CC(c2ccccc2F)CC3=O)CC1` (stereo not given) it was -10.3% (inactive); in that of `COc1cc(OC)c(-n2cc(-c3ccc(Cl)cc3)[nH]c2=O)cc1Cl`, 55.4% (active); in that of `Nc1nnn(CC(=O)N/N=C/c2ccccc2)n1`, -7.14% (inactive). `N/C(=N\S(=O)(=O)c1ccc(Cl)cc1)N1CCOCC1`: the inhibition was -2.49% (inactive). In the case of `CN(C)c1ccc(Nc2c3c4c(cccc4n(C)c2=O)C(=O)c2ccccc2-3)cc1` it was 104% (active).

With `CCN(CC)CCCNC(=O)c1ccc2c(=O)n(Cc3ccc4c(c3)OCO4)c(=S)[nH]c2c1`, the inhibition is 25.2% (inactive). In the case of `Cc1ccnc(-n2sc3ccccc3c2=O)n1` it was 69% (active); in that of `CC(NC(=S)Nc1ccccc1)C(c1cccs1)N1CCOCC1` (stereo not given), -2.6% (inactive); in that of `Nc1nnnn1CC(=O)N/N=C/c1ccc(-c2cccc(Cl)c2)o1`, 39.1% (inactive). In the case of `O=C(CSc1ncn[nH]1)Nc1nc(-c2cccc([N+](=O)[O-])c2)cs1` it was 0.73% (inactive); in that of `COc1ccc(COCCN2CCN(S(=O)(=O)c3ccccc3)CCC2=O)cc1`, 4.91% (inactive); in that of `Cc1ccc(Nc2nc(Cl)c(C=O)s2)cc1`, 10.2% (inactive). Then `Cc1ccc(NNC(=O)c2c(F)cccc2Cl)cc1Cl`, with 0.81% (inactive); and `Clc1ccccc1CSc1nnc(-c2ccco2)c(-c2ccco2)n1`, with 109% (active).

As for `Cc1nn(CC(=O)N/N=C/c2ccc(F)cc2)c(C)c1[N+](=O)[O-]`, the inhibition is 12.1% (inactive). Then `CC(=O)Nc1cccc([N+](=O)[O-])c1`, with -1.66% (inactive); and `Nc1nc(SC23CC4CC(CC(C4)C2)C3)ns1`, with 5.98% (inactive); and `O=C(O)COCC(=O)NCc1csc2ccc(Cl)cc12`, with 11.9% (inactive).

`Cc1ccc(Cn2c(SCC(=O)N/N=C/c3ccccc3OCC(=O)O)nc3ccccc32)cc1`: the inhibition was 27.3% (inactive). In the case of `Cc1ccccc1NC(=S)Nc1cccc([N+](=O)[O-])c1` it was 11.3% (inactive); in that of `COc1ccc(NC(=S)Nc2ccccc2Cl)cn1`, 16.9% (inactive); in that of `Cc1ccccc1NC(=O)CN1C(=O)N/C(=C\c2cccn2-c2cccc(C(=O)O)c2)C1=O`, 40.1% (inactive). Then `O=C(COc1ccc([N+](=O)[O-])cc1)Nc1ccc(N2CCCC2)cc1`, with 52.2% (active); and `O=S(=O)(c1ccc(Cl)cc1)N1CCCN(c2ccc(C(F)(F)F)cn2)CC1`, with 15.1% (inactive); and `Cc1nn(Cc2ccc(Cl)cc2)c(Cl)c1/C=N/NC(=O)CNc1ccccc1F`, with 5.98% (inactive). In the case of `Cn1cnc([N+](=O)[O-])c1Sc1n[nH]c(N)n1` it was 3.28% (inactive); in that of `Cc1nc2ccccc2nc1N/N=C/c1ccc(O)cc1O`, -26.1% (inactive); in that of `CCn1cc(C(=O)N2CCN(Cc3ccc4c(c3)OCO4)CC2)c2cc(OC)c(OC)cc2c1=O`, 4.25% (inactive).

Regarding `COc1ccc(C)cc1Nc1nc(-c2c(C)[nH]c3ccccc23)cs1`, the inhibition was 12.8% (inactive). Then `Cc1ccc(-c2nc(C)sc2CC(=O)O)cc1`, with 6.4% (inactive); and `CC(C)(C)c1ccc(/C=C2\Oc3c(ccc(O)c3CN3CCN(CCO)CC3)C2=O)cc1`, with 23.9% (inactive). In the case of `N#Cc1c(C(F)(F)F)cc(-c2ccc(Cl)cc2)nc1SCC(=O)O` it was 6.22% (inactive); in that of `CCC(=O)N1CCCc2ccccc21`, -6.7% (inactive); in that of `COC(=O)c1nc(NC(=O)c2ccc(C(C)(C)C)cc2)n[nH]1`, 69.2% (active). In the case of `COc1ccc(/C=N/n2nnnc2N)cc1OC` it was -6.77% (inactive); in that of `O=C(NCCc1c[nH]c2ccc(Cl)cc12)c1ccc([N+](=O)[O-])cc1`, 27.8% (inactive); in that of `COc1cc(NC(=O)c2ccc(CNc3c(N4CCCC4)c(=O)c3=O)cc2)cc(OC)c1OC`, 8.38% (inactive).

As for `O=C(CN1C(=O)/C(=C\c2ccccc2F)SC1=S)Nc1nc2ccccc2s1`, the inhibition was 11.5% (inactive).

For the compound `O=C(NCc1ccco1)c1nc(-c2ccccc2)n(-c2ccccc2)n1`, the inhibition is -7.46% (inactive). Then `O=C(Nc1ccc(Cl)cc1)Nc1nnc(/C=C/c2ccccc2)s1`, with 91.2% (active); and `CC1=C/C(=N\OS(=O)(=O)c2ccccc2)C=CC1=O`, with 61.2% (active). Turning to `NC(N)=N/N=C/c1ccc(Cl)c([N+](=O)[O-])c1`, the inhibition is 8.52% (inactive). In the case of `CCc1ccc2nc3sc(C(=O)Nc4nnc(CC)s4)c(N)c3cc2c1` it was 90.1% (active); in that of `COC(=O)c1nc(NC(=O)c2ccc(F)cc2)n[nH]1`, -6.78% (inactive); in that of `COc1ccc(OC)c(N=Cc2c(O)[nH]c3ccccc23)c1`, 20.4% (inactive). In the case of `CCc1nnc(NC(=O)Cc2cccs2)s1` it was 32.4% (inactive); in that of `Cc1ccc(OC(=O)c2c(C)nn(-c3ccccc3)c2C)cc1`, -10.1% (inactive); in that of `Cc1ccc(/C=N/NC(=O)CN2CCN(Cc3ccccc3)CC2)s1`, 14.9% (inactive). With `O=C(Nc1cccc2c1N(C(=O)c1ccco1)CCC2)c1ccco1`, the inhibition is 18.1% (inactive). In the case of `CN(C)/C=C(/C(=O)c1ccc(Cl)c(Cl)c1)c1nnnn1-c1ccccc1` it was -12.2% (inactive); in that of `CC(=O)NC(=S)Nc1ccc(NC(=O)c2cccnc2)cc1`, 1.75% (inactive); in that of `C=CC(COCc1ccccc1)N(Cc1ccccc1)S(=O)(=O)c1ccccc1Br` (stereo not given), -9.99% (inactive). Regarding `Cc1ccc(OCC(=O)c2cc(C)n(Cc3ccco3)c2C)c([N+](=O)[O-])n1`, the inhibition is 8.57% (inactive).

In the case of `Cc1ccc(Cn2c(C)nc3c(c2=O)c2nc4ccccc4nc2n3Cc2ccco2)cc1`, the inhibition was 63.1% (active). Take `COc1ccc(Cn2c(O)c(/C=C3/C=CC=N3)c(=O)[nH]c2=O)cc1`: the inhibition was 25% (inactive). In the case of `O=C(Nc1ccc(Cl)cc1)Nc1ccc(Oc2cccnc2)nc1` it was 26.5% (inactive); in that of `CSc1sc(C(=O)NC(=O)NCc2cccnc2)c(C)c1-c1ccon1`, -5.48% (inactive).

Consider `COc1ccccc1/C=C/C=N/NC(=O)CN1CCN(Cc2ccccc2)CC1`, for which the inhibition is 0.78% (inactive). Then `Oc1c(C(c2ccccn2)N2CCOCC2)ccc2cccnc12` (stereo not given), with 5.37% (inactive). Then `O=C1CCCCC1C(=O)c1ccccc1` (stereo not given), with 95% (active); and `CCc1c(C)nc2cc(-c3cccs3)[nH]n2c1=O`, with 7.24% (inactive). Then `CCOC(=O)CN(C)S(=O)(=O)c1ccc(-c2cc(C(=O)OC)sc2C(F)(F)F)cc1`, with 11.3% (inactive); and `Cc1cc(-c2n[nH]c(=S)n2/N=C/C(Br)=C/c2ccccc2)n[nH]1`, with 59.6% (active); and `O=C(CSc1nc2ccccc2s1)Nc1ccc(C(=O)O)cc1`, with 2.75% (inactive). Turning to `O=C(Nc1cccc2ncccc12)C(Cl)(Cl)Cl`, the inhibition was 11.1% (inactive). Consider `CC(=O)NC(CC(=O)Nc1nccs1)c1ccccc1` (stereo not given), for which the inhibition is -8.98% (inactive). Turning to `CC[C@H]1CN2CCc3cc(OC)c(OC)cc3[C@@H]2C[C@@H]1C[C@H]1NCCc2cc(OC)c(OC)cc21`, the inhibition was 22.4% (inactive). In the case of `CC(C)n1c(CN2CCN(Cc3ccccc3)CC2)nc2ccccc21` it was 24.8% (inactive). Then `O=[N+]([O-])c1c(NCCO)cc(Sc2nc3ccccc3s2)c2nonc12`, with 79.7% (active); and `CC(=O)c1c(C)[nH]c(=S)c(C#N)c1-c1ccc(F)cc1`, with -4.64% (inactive).

Consider `COc1ccc(-c2csc(Nc3ccc(O)cc3)n2)cc1`, for which the inhibition was 69.4% (active). Then `CC(NC(=O)C(=O)Nc1nccs1)c1ccccc1` (stereo not given), with -15.7% (inactive).

For `COc1ccc(NC(=S)NCC2CCN(c3ccc(OC)cc3)C2)cc1` (stereo not given), the inhibition was 67.3% (active). In the case of `COC(=O)c1cc(N2CCNCC2)nc2ccccc12` it was -2.31% (inactive); in that of `O=C(Cn1c[n+](CC(=O)c2ccc([N+](=O)[O-])cc2)cn1)c1ccc([N+](=O)[O-])cc1`, 27.4% (inactive) and -7.77% (inactive); in that of `CN(C(=O)COC(=O)c1cc(-c2ccco2)nc2ccccc12)C1CCS(=O)(=O)C1` (stereo not given), 107% (active).

In the case of `COc1cc(/C=N/Nc2nn3cnnc3c3ccccc23)cc(OC)c1OC`, the inhibition is 52.5% (active). Then `COC(=O)c1cn(C(=O)c2ccc(Cl)cc2)c2ccccc12`, with -1.27% (inactive); and `Cc1cc(OCCCCOc2ccc(C#N)cc2)ccc1[N+](=O)[O-]`, with 5.03% (inactive).
